Data published in PubChem BioAssay AID485 (The Scripps Research Institute Molecular Screening Center, 2006).
About 460 (0.27%) of roughly 170,000 compounds were called active.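 Rule for the calls: active = inhibition above the plate cutoff, the mean inhibition of test wells on that plate plus 3 SD (cut at about 28% in these data); inactive = the rest.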 Only a selection was taken, and actives are over-represented in it overall.

What follows are compounds tested against Sphingosine 1-phosphate receptor 3 (Homo sapiens) (UniProt Q99500) (assay: inhibition of S1P-stimulated S1P3 activation – cell-based, primary screen (AID 485;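 note: cells challenged with S1P at its EC80 of 0.8 µM; blue over green emission ratio from cleaved BLA substrate after 4 h stimulation; 0% = S1P-stimulated wells and 100% = unstimulated DMSO-only wells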)). Conditions: CHO S1P3 NFAT-BLA reporter, FRET fluorescence, antagonist mode; at 4.98 µM; stronger effect = higher value.
Chain of Sphingosine 1-phosphate receptor 3 (Homo sapiens) (Q99500 whole entry, looked up): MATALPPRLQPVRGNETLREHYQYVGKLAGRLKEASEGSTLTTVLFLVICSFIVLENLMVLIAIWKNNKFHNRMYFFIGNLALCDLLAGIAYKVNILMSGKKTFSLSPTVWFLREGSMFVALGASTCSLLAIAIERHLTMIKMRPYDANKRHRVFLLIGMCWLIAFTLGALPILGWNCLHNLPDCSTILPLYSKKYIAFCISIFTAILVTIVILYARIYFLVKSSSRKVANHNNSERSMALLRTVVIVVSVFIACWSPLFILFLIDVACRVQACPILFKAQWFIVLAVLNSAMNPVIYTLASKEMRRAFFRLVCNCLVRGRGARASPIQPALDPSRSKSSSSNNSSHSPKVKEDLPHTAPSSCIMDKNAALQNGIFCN

Structure (SMILES) | inhibition
CCOC(=O)CN(C(=O)COc1nc(-c2ccccc2)cc(C)c1C#N)c1ccc(F)cc1 | -12.8% (inactive)
COc1ccc(NC(=S)NCCNC(C)=O)cc1 | 12.8% (inactive)
COc1cccc(CC2(CO)CCCN(Cc3nc(-c4cccs4)oc3C)C2)c1 (stereo unspecified) | -7.51% (inactive)
CCOC(=O)C1=C(C)N=C2c3ccccc3C(=O)C2C1c1ccc(Br)cc1 (stereo unspecified) | 60% (active)
Cc1c(/C=N\NC(=O)c2cc3ccccc3o2)c2ccccc2n1C | 9.64% (inactive)
CCN1/C(=C\c2ccc3ccccc3[n+]2CC)Sc2cc(C)ccc21 | 31.2% (active)
CC(=O)NC(CC(=O)Nc1nccs1)c1ccccc1 (stereo unspecified) | -11.7% (inactive)
O=C(Nc1ccccc1Cl)/C(Cl)=C(\Cl)S(=O)c1ccccc1 (stereo unspecified) | 40.8% (active)
Cc1cccc(-n2ncc3c(N4CCc5ccccc54)ncnc32)c1 | 84.3% (active)
O=C(NNS(=O)(=O)Cc1ccccc1)c1ccc([N+](=O)[O-])cc1 | -6.72% (inactive)
CCOc1cnc(-c2c(-c3ccccc3Cl)noc2C)o1 | -6.23% (inactive)
O=C(NCCc1c[nH]c2ccccc12)C(=O)NCC1CCCO1 (stereo unspecified) | -20.2% (inactive)
O=C(Cn1cnc2cc([N+](=O)[O-])ccc2c1=O)NC(=O)NCc1ccccc1 | -4.47% (inactive)
CCC(C)(C)NC(=O)CN(Cc1cccs1)C(=O)CNS(=O)(=O)c1ccc(F)cc1 | -2.83% (inactive)
CC(C)Cc1nnc(NC(=O)CCC(=O)Nc2ccc3cn[nH]c3c2)s1 | -0.32% (inactive)
C=CCSc1nnc(NC(=O)c2ccc(NC(C)=O)cc2)s1 | -1.45% (inactive)
CC1=CC2=NC(=O)/C(=C/c3coc4ccccc4c3=O)C(=N)N2O1 | -5.98% (inactive)
Cc1nc2ccccn2c1C(=O)NN=C1CCN(C)CC1 | 5.25% (inactive)
CC/C(=N\NC(=S)NC(C)C)c1ccc(OC(F)F)cc1 | 0.35% (inactive)
C/C(=N\OC(=O)c1ccccc1)c1c(C)nc2cc(C)ccn12 | -11.2% (inactive)
COC(=O)CSc1nccc(-c2cccs2)n1 | -15.2% (inactive)
COc1ccc(CC(=O)N[C@@H](CCSC)c2nc3ccccc3[nH]2)cc1 | -1.34% (inactive)
Cc1nc2sc(C(=O)c3ccccc3)c(N)c2c2c1CCCC2 | 26.9% (inactive)
O=[N+]([O-])c1cccc(/C([O-])=C(/C(=S)Nc2ccccc2F)[n+]2ccccc2)c1 | -11.5% (inactive)

Structure (SMILES) | inhibition
O=C(N/N=C/c1coc2ccccc2c1=O)c1cc2ccccc2o1 | 30.4% (active)
CCCN(c1ccc(C)cc1)c1nc(=O)c2cccnc2s1 | -4.79% (inactive)
O=C(NCCN1CCOCC1)c1ccc2c(c1)N(Cc1ccc(Cl)cc1)CCS2 | 1.26% (inactive)
CCOC(=O)c1ccc(N=C2SC(C(=O)NC)CC(=O)N2CCc2ccccc2)cc1 (stereo unspecified) | -0.92% (inactive)
O=C(NCCCNc1ccc([N+](=O)[O-])cc1Cl)c1ccccc1F | -0.7% (inactive)
Cc1cc(C)nc(Nc2cc([N+](=O)[O-])ccc2C)n1 | 11.2% (inactive)
O=C(N/N=C/c1cccc([N+](=O)[O-])c1)c1ccncc1 | -7.73% (inactive)
O=C(Nc1ccc(N2CCN(C(=O)c3ccccc3)CC2)c(Cl)c1)c1ncn[nH]1 | 7.3% (inactive)
COC(=O)N(NC(=O)C(O)(C(C)C)C(C)C)c1ccccc1 | 11% (inactive)
CCN(CC(=O)Nc1cccc(S(N)(=O)=O)c1)Cc1nc2ccccc2c(=O)[nH]1 | 19.8% (inactive)
CCOC(=O)c1cn(CC)c2cc(F)c(F)cc2c1=O | 1.3% (inactive)
O=C(O)CSCc1nc2ccccc2s1 | -27.1% (inactive)
O=C(/C=C/c1ccc(Cl)cc1)Nc1ccc(S(=O)(=O)Nc2ncccn2)cc1 | -1.53% (inactive)
COc1ccc(Cc2cc(-c3ccc(F)cc3)n[nH]c2=O)cc1 | 16.1% (inactive)
CC(=O)Nc1ccc(C(=O)/C=C/c2ccc[nH]2)cc1 | 0.84% (inactive)
CCOC(=O)c1oc2c(CN3CCN(CCO)CC3)c(O)c(CC)cc2c(=O)c1-c1nc2ccccc2s1 | -10.5% (inactive)
CC(C)c1cc(NCc2ccccn2)n2c(nc3ccccc32)c1C#N | -17.9% (inactive)
Cc1cccc(C(=O)Nc2ccc3c(c2)C(=O)N(CC(C)C)C3=O)c1 | 2.56% (inactive)
CN(C)CCCn1c(SCCN2C(=O)c3ccccc3C2=O)nc2ccccc2c1=O | 5.65% (inactive)
NS(=O)(=O)c1ccc(NC(=O)COC(=O)c2cc3ccccc3oc2=O)cc1 | 11.2% (inactive)
CCC(=O)NC(=Nc1nc2ccccc2s1)NC(=O)CC | 84.7% (active)
CCc1ccc(C(=O)OCC(=O)NCC(F)(F)F)cc1 | -9.42% (inactive)
Nc1ccccc1Sc1cc(Cl)nnc1Cl | 1.23% (inactive)
COc1ccccc1-n1c(SCC(=O)O)nc2sc3c(c2c1=O)CCC3 | -7.86% (inactive)

Structure (SMILES) | inhibition
CC1CCN(C(=S)c2cccc([N+](=O)[O-])c2)CC1 | -0.25% (inactive)
Cn1cccc1-c1nc2ccccc2n1C | -6.38% (inactive)
CC(NCc1ccccc1OC1CCCC1)c1ccccc1 (stereo unspecified) | 3.22% (inactive)
Cc1nc(CNS(=O)(=O)c2cc([N+](=O)[O-])ccc2C)cs1 | 10.3% (inactive)
CSCCNCc1cn(-c2ccc(F)cc2F)nc1-c1ccccc1C | -21.2% (inactive)
Nc1ccc(SCCN2C(=O)c3ccccc3C2=O)cc1 | 91.7% (active)
Cn1c(-c2ccc(C(=O)c3ccccc3)s2)nc2ccccc21 | 59.9% (active)
C=CCC(Nc1ccccc1)c1cccc(OC)c1OC (stereo unspecified) | 3.89% (inactive)
O=S(=O)([N-]c1nc2ccccc2nc1-[n+]1ccc(Cc2ccccc2)cc1)c1ccc(Br)s1 | 0.71% (inactive)
CCOC(=O)CC1C(=O)NCCN1C(=O)COc1ccc(Br)cc1C (stereo unspecified) | -25.1% (inactive)
O=[N+]([O-])c1ccc2[nH]c3c(c2c1)CCCC3O (stereo unspecified) | 12.7% (inactive)
S=C(NCCc1ccccc1)NCC1CCCO1 (stereo unspecified) | 29.2% (active)
COc1ccccc1Nc1nc(N)nc(CSC(=S)N2CCOCC2)n1 | 3% (inactive)
Cc1cc(C(C)(C)C)cc(S(=O)(=O)Nc2ccc(C(=O)O)cc2)c1C | -12.2% (inactive)
CN(C)/C=C(/C(=O)c1ccc(Cl)c(Cl)c1)c1nnnn1-c1ccccc1 | 1.6% (inactive)
O=C(c1cc(COc2c(F)cccc2F)on1)N1CCSCC1 | 10.4% (inactive)
O=S1(=O)CC/C(=N\Nc2ccc(F)cc2)c2ccsc21 | 3.45% (inactive)
CCC(C)c1ccc(NC(=S)NCc2ccccn2)cc1 (stereo unspecified) | 6.58% (inactive)
COc1cc2[nH]c(=O)n(Cc3ccc(C(=O)NC4CCN(Cc5ccccc5)CC4)cc3)c(=O)c2cc1OC | -15.1% (inactive)
CN(C)c1ccc(NC(=O)CSc2n[nH]c(-c3ccco3)n2)cc1 | -1.38% (inactive)
CC(C)N(Cc1ccccc1)C(=O)COC(=O)c1cnccn1 | -8.02% (inactive)
Cc1cccc(C)c1N1CCN(S(=O)(=O)N2CCCCC2)CC1 | -28.1% (inactive)
CS(=O)(=O)c1ccc2nc(NC(=O)c3ccc(N4CCCC4=O)cc3)sc2c1 | -4.82% (inactive)
CCN(CC)C(=O)C(=O)c1cn(CC(=O)NCc2ccc3c(c2)OCO3)c2ccccc12 | 1.34% (inactive)

Structure (SMILES) | inhibition
O=[N+]([O-])c1ccc(F)cc1Oc1nc(-c2cccnc2)nc2ccccc12 | 4.41% (inactive)
COc1ccccc1NC(=O)C1=C(C)NC(=O)NC1c1ccc(C)s1 (stereo unspecified) | 1.95% (inactive)
CCOc1ccc(/C=C2\SC(=S)N(NC(=O)c3ccncc3)C2=O)cc1OC | 6.85% (inactive)
COc1ccc(F)cc1S(=O)(=O)N1CCCCC1 | 17.2% (inactive)
COc1ccc(NC(=S)Nc2ccccc2Cl)cn1 | 4.46% (inactive)
Cc1c(CN2CCCCC2)c(O)n(CCO)c(=O)c1C#N | -12.4% (inactive)
CN(c1ccccc1)S(=O)(=O)c1ccc(Cl)c(C(=O)OCC(N)=O)c1 | -15.6% (inactive)
COc1ccccc1C(=O)NNC(=O)c1ccc(NC(=O)c2ccccc2)cc1 | -4.89% (inactive)
CCOC(=O)C1=NOC(Cn2cc(C(C)=O)c(=O)[nH]c2=O)C1 (stereo unspecified) | -0.07% (inactive)
O=C(CS(=O)(=O)Cc1ccccc1)NCC1CCCO1 (stereo unspecified) | 9.8% (inactive)
COC(=O)c1c(NC(C)=O)sc(C(=O)Nc2ccccc2OC)c1C | 6.94% (inactive)
O=C(CN1CCCCC1)Nc1ccccc1Cl | -9.78% (inactive)
COc1cc(NS(=O)(=O)c2ccc(NC(=O)c3ccc(S(=O)(=O)N4CCCCC4)cc3)cc2)ncn1 | -13.9% (inactive)
COc1cccc(OC)c1C(=O)NC(=S)NCc1ccco1 | -6.79% (inactive)
COc1ccc(N2CCN(C(=O)/C(C#N)=C/c3ccccc3)CC2)cc1 | -0.3% (inactive)
Cc1ccc(NC(=O)NNC(=O)c2sccc2-n2cccc2)cc1 | 8.38% (inactive)
Cc1c(NC(=O)CSc2nnnn2-c2ccc(C(=O)O)cc2)c(=O)n(-c2ccccc2)n1C | 7.84% (inactive)
CCC(C)N(C(=O)COC(=O)C1C(C(=O)OC)=C(C)NC(C)=C1C(=O)OC)C1CCS(=O)(=O)C1 (stereo unspecified) | -2.76% (inactive)
CN1C(=O)/C(=N/OC(=O)c2ccccc2Br)c2ccccc21 | -12.3% (inactive)
COc1ccc(C)cc1NC(=O)c1ccc(-c2ccc(C(C)=O)cc2)o1 | -2.68% (inactive)
COc1ccc(N2CCN(C(=S)Nc3ccc(S(N)(=O)=O)cc3)CC2)cc1 | 6.19% (inactive)
CCCN(CCC)CC(O)COc1ccccc1C(=O)Nc1ccccc1 (stereo unspecified) | -9.63% (inactive)
Cc1ccc(/C=C/C(=O)O)cc1S(=O)(=O)N1CCC(Cc2ccccc2)CC1 | -2.15% (inactive)
C=CCOC(=O)C1=C(C)N=C2SCCC(=O)N2C1/C=C/c1ccccc1OC (stereo unspecified) | -1.87% (inactive)
